# From PubChem BioAssay (NCATS)
# Several values for one entry are separate records, joined by “and”; a condition that tells them apart may be missing. Equal values may be shown once. Inconclusive results are not listed. Where a call stands in place of a potency, no number is given. A number with no mark means an inactive call. Activity calls are given as the source filed them. Calls follow the shape of the dose curve; as a rule, active = well fitted curve in the direction sought with a large enough effect; inconclusive = small, poorly fitted or top-dose-only effect, or another doubt; inactive = no such curve, though single readings can be large; an effect the other way counts as inactive or inconclusive.
# Tests used:
# [1] = Primary qHTS for inhibitors of nuclear receptor binding SET domain protein 2 (NSD2) in an isogenic RCH-ACV NSD2 p.E1099K mutant (9B) (AID 1645876); settings: RCH-ACV NSD2 E1099K (9B) viability, CellTiter-Glo, 72 h; series mostly up to 44.9 µM
# [2] = Primary qHTS for inhibitors of nuclear receptor binding SET domain protein 2 (NSD2) in an RCH-ACV wild type WT cells (2C) (AID 1645877); settings: RCH-ACV (leukaemia line) NSD2 WT (2C) viability, CellTiter-Glo, 72 h; series mostly up to 44.9 µM
# Also: nearly all actives have a fitted effect of over 70% in size.
# Potency is read from the fitted curve at half-maximal effect.
structure (smiles),measurement,setting,value
C/C(=C\CCC(C)(O)c1ccc(C)cc1)C(=O)O (stereo not given),Potency,[1],inactive
same,Potency,[2],inactive
Cc1coc2c1CC1OC1(C)CCC1OC1(C)C2 (stereo not given),Potency,[1],inactive
same,Potency,[2],inactive
C=C1[C@@H]2CC[C@@]3(C)[C@H](c4ccoc4)OC(=O)C[C@]13O[C@H]1CC(=O)C(C)(C)[C@H](CC(=O)OC)[C@]12C,Potency,[1],inactive
same,Potency,[2],inactive
C[C@@H]1CCC2C(C)(C)[C@H](O)CC[C@]2(C)[C@@]12Cc1c(O)cc3c(c1O2)CN(CCO)C3=O (stereo not given in full),Potency,[1],inactive
same,Potency,[2],inactive
C=C[C@H]1[C@H](O[C@@H]2O[C@H](CO[C@@H]3OC[C@](O)(CO)[C@H]3O)[C@@H](O)[C@H](O)[C@H]2O)OC=C2C(=O)OCC[C@H]21,Potency,[1],inactive
same,Potency,[2],inactive
C/C=C1\[C@H](O[C@@H]2O[C@H](CO)[C@@H](O)[C@H](O)[C@H]2O)OC=C(C(=O)OC)[C@H]1CC(=O)OC,Potency,[1],inactive
same,Potency,[2],inactive
CC(C)CC(=O)n1cc(C(N)=O)c(=O)cc1C(O)c1ccccc1 (stereo not given),Potency,[1],inactive
same,Potency,[2],inactive
CCC(CC)n1ccc2c(C(=O)NCc3c(C)cc(C)[nH]c3=O)cc(C#N)cc21,Potency,[1],inactive
same,Potency,[2],inactive
CC(=O)c1c(C)cc(O)cc1O[C@@H]1O[C@H](CO)[C@@H](O)[C@H](O)[C@H]1O,Potency,[1],inactive
same,Potency,[2],inactive
CC1CCC2C(C(=O)O)=CC3C(O)C(C)(C)CC123 (stereo not given),Potency,[1],inactive
same,Potency,[2],inactive
O=C(/C=C/c1ccc(O)cc1)OC[C@]12O[C@H]1[C@@H](O)[C@@H]1C=CO[C@@H](O[C@@H]3O[C@H](CO)[C@@H](O)[C@H](O)[C@H]3O)[C@@H]12,Potency,[1],inactive
same,Potency,[2],inactive
C[C@H]1C[C@H]2[C@@H]3CCC4=CC(=O)C=C[C@]4(C)[C@@]3(F)[C@@H](O)C[C@]2(C)[C@@]1(O)C(=O)COP(=O)(O)O,Potency,[1],inactive
same,Potency,[2],57.8 nM (active)
CC(=O)NC(CCC(=O)O)C(=O)NCCc1ccc(O)cc1 (stereo not given),Potency,[1],inactive
same,Potency,[2],inactive
CCOC(=O)c1c(C)nn(-c2cccc([N+](=O)[O-])c2)c1C,Potency,[1],inactive
same,Potency,[2],inactive
C[C@@H](OC(=O)/C=C/c1ccc(O)cc1)C1=C[C@]2(C=C[C@@H]3C(C(=O)O)=CO[C@@H](O[C@@H]4O[C@H](CO[C@@H]5O[C@H](CO)[C@@H](O)[C@H](O)[C@H]5O)[C@@H](O)[C@H](O)[C@H]4O)[C@@H]32)OC1=O,Potency,[1],inactive
same,Potency,[2],inactive
C=CCc1ccc(O[C@@H]2O[C@H](CO)[C@@H](O)[C@H](O)[C@H]2O)c(OC)c1,Potency,[1],inactive
same,Potency,[2],inactive
CC(=O)N(O)CCCCCN1C(=O)CCC1=O,Potency,[1],inactive
same,Potency,[2],inactive
CC(C)[C@H]1CCC(CO)=C[C@@H]1/C=C(\CO)C(=O)O,Potency,[1],inactive
same,Potency,[2],inactive
C[C@H](NCc1ccc(OCc2ccccc2F)cc1)C(N)=O,Potency,[1],inactive
same,Potency,[2],inactive
CC(C)C1=CC2=CCC3[C@](C)(CCC[C@@]3(C)C(=O)O)C2CC1O (stereo not given in full),Potency,[1],inactive
same,Potency,[2],inactive
CCCCCCc1cccc(NC(=O)[C@H](N)CCP(=O)(O)O)c1,outcome,[1],inactive [at 9.23 µM]
same,outcome,[2],inactive [at 9.23 µM]
CC(C)=CC/C=C(/C)[C@H]1CC[C@]2(C)[C@@H]1[C@H](O)CC1[C@@]3(C)CC[C@H](O)C(C)(C)[C@@H]3[C@@H](O[C@@H]3O[C@H](CO)[C@@H](O)[C@H](O)[C@H]3O[C@@H]3O[C@@H](C)[C@H](O)[C@@H](O)[C@H]3O)C[C@]12C (stereo not given in full),Potency,[1],inactive
same,Potency,[2],inactive
C/C=C(\C)C(=O)O[C@H]1[C@H](O)[C@]2(COC(C)=O)[C@H](O)C[C@]3(C)C(=CCC4[C@@]5(C)CC[C@H](O[C@@H]6O[C@H](C(=O)O)[C@@H](O[C@@H]7O[C@H](CO)[C@@H](O)[C@H](O)[C@H]7O)[C@H](O)[C@H]6O[C@@H]6O[C@H](CO)[C@@H](O)[C@H](O)[C@H]6O)[C@](C)(CO)C5CC[C@]43C)[C@@H]2CC1(C)C (stereo not given in full),"activity change, negative = viability loss",[1],0.0444% [at 9.23 µM]
same,"activity change, negative = cell killing",[2],-12.8% [at 9.23 µM]
COCCCNCC1COc2ccccc2O1 (stereo not given),Potency,[1],inactive
same,Potency,[2],inactive
CC1OC(OC2C(O)C(C(=O)O)OC(OC3CCC4(C)C(CCC5(C)C4C=CC4=C6CC(C)(C)CC(O)C6(C)CCC45C)C3(C)C)C2OC2OCC(O)C(O)C2O)C(O)C(O)C1O (stereo not given),outcome,[1],inactive [at 9.23 µM]
same,outcome,[2],inactive [at 9.23 µM]
COc1cc(C)c(C(=O)O[C@H]2[C@@H](O)[C@H](n3ccc(=O)[nH]c3=O)O[C@@H]2CO)c(OC)c1,Potency,[1],inactive
same,Potency,[2],inactive
CC1CCC2C(C(=O)O)=CC3CC(C)(C)CC132 (stereo not given),Potency,[1],inactive
same,Potency,[2],inactive
COc1ccc(C)c2sc(NC(=O)c3ccncc3)nc12,Potency,[1],inactive
same,Potency,[2],inactive
CC1(C)CC(=O)N(CCCCN2CCN(c3ncccn3)CC2)C(=O)C1,Potency,[1],inactive
same,Potency,[2],inactive
COC(=O)c1ccc(O[C@@H]2O[C@H](CO)[C@@H](O)[C@H](O)[C@H]2O)c(OC)c1,Potency,[1],inactive
same,Potency,[2],inactive
CC(=O)O[C@@]1(C)C[C@@H](O)[C@]2(O)C=CO[C@@H](O[C@@H]3O[C@H](CO)[C@@H](O)[C@H](O)[C@H]3O)[C@@H]21,Potency,[1],inactive
same,Potency,[2],inactive
CC1(C)CC2C(O)C3=C(CC(C)(O)C2C1)C(=O)OC3O (stereo not given),Potency,[1],inactive
same,Potency,[2],inactive
CC(C(=O)O)C1CCC2(C)C3C(=O)C=C4C(CCC(=O)C4(C)C)C3(C)CCC12C (stereo not given),Potency,[1],inactive
same,Potency,[2],inactive
O=C(c1ccc(C#Cc2cccc(F)c2)cn1)N1CC2CC2C1 (stereo not given),Potency,[1],inactive
same,Potency,[2],inactive
CC12CCC3C(C)(C)C(O)CCC3(C)C1Cc1c(oc(C(=O)O)cc1=O)O2 (stereo not given),Potency,[1],inactive
same,Potency,[2],inactive
COc1c(OC2OC(CO)C(O)C(O)C2O)ccc(O)c1C(=O)OCc1ccccc1O[C@@H]1O[C@H](CO)[C@@H](O)[C@H](O)[C@H]1O (stereo not given in full),Potency,[1],inactive
same,Potency,[2],inactive
CC1[C@@H](O)[C@@H](O)C2[C@]3(C)C(C[C@H]4OC(=O)[C@H](O)[C@]1(O)[C@@]24C)C(C)(O)C[C@H](O)[C@H]3O (stereo not given in full),Potency,[1],inactive
same,Potency,[2],inactive
CCC[C@@H]1C[C@@H](C(=O)N[C@@H]([C@H]2O[C@H](SC)[C@H](O)[C@@H](O)[C@@H]2O)[C@@H](C)O)N(C)C1,Potency,[1],inactive
same,Potency,[2],inactive
CC(C)(O)CNc1nc(Nc2ccnc(C(F)(F)F)c2)nc(-c2cccc(C(F)(F)F)n2)n1,Potency,[1],20.9 µM (active)
same,Potency,[2],20900 nM (active)
C[C@@H]1O[C@@H](OC[C@H]2O[C@@H](OCCc3ccccc3)[C@H](O)[C@@H](O)[C@@H]2O)[C@H](O)[C@H](O)[C@H]1O,Potency,[1],inactive
same,Potency,[2],inactive
O=C(O)Cc1nn(Cc2nc3cc(C(F)(F)F)ccc3s2)c(=O)c2nccnc12,Potency,[1],inactive
same,Potency,[2],inactive
O=C(c1ccc(F)cc1)C1CCN(CCn2c(=O)nc3n(c2=O)CCCC3)CC1,Potency,[1],inactive
same,Potency,[2],inactive
CC(=O)O[C@@H]1[C@@H](OC(=O)/C=C/c2ccccc2)[C@H](C)O[C@@H](O[C@H]2[C@@H]3C=CO[C@@H](O[C@@H]4O[C@H](CO)[C@@H](O)[C@H](O)[C@H]4O)[C@@H]3[C@@]3(CO)O[C@@H]23)[C@@H]1OC(C)=O,Potency,[1],inactive
same,Potency,[2],inactive
CC1(C)CC2C(C1)C1(C)CCC13OC3(CO)C2O (stereo not given),Potency,[1],inactive
same,Potency,[2],inactive
CC(=O)O[C@@H]1[C@H](O[C@@H]2O[C@H](CO)[C@@H](O)[C@H](O)[C@H]2O)[C@@H](O[C@@H]2O[C@@H](C)[C@H](O)[C@@H](O[C@@H]3O[C@H](CO)[C@@H](O)[C@H](O)[C@H]3O)[C@H]2O)[C@H](OC(=O)C23CCC4(C)C(=CCC5C6(C)CC(O)C(O[C@@H]7O[C@H](C(=O)O)[C@@H](O)[C@H](O)[C@H]7O)C(C)(C(=O)O)C6CCC54C)C2CC(C)(C)CC3O)O[C@@H]1C (stereo not given in full),outcome,[1],inactive [at 9.23 µM]
same,"activity change, negative = cell killing",[2],0.269% [at 9.23 µM]
CN1Cc2c(N)cccc2C(c2ccccc2)C1 (stereo not given),Potency,[1],inactive
same,Potency,[2],inactive
C=C(C(=O)O)C1CCC(C)C2CCC(=O)OC2(C)C1 (stereo not given),Potency,[1],inactive
same,Potency,[2],inactive
COc1cc(N2CCC(N(C)C)CC2)ccc1Nc1ncc(Cl)c(Nc2ccccc2P(C)(C)=O)n1,Potency,[1],2.3 µM (active) and 2.63 µM (active)
same,Potency,[2],3.25 µM (active) and 3.32 µM (active)
COc1ccc(/C=C/C(=O)O[C@@H]2[C@@H](O)[C@H](C)O[C@@H](OC3C4C=COC(O[C@@H]5O[C@H](CO)[C@@H](O)[C@H](O)[C@H]5O)C4C4(CO)OC34)[C@@H]2O)cc1OC (stereo not given in full),Potency,[1],inactive
same,Potency,[2],inactive
N#CCc1ccc(O)cc1O[C@@H]1O[C@H](CO)[C@@H](O)[C@H](O)[C@H]1O,Potency,[1],inactive
same,Potency,[2],inactive
CN1C(=O)c2ccccc2NC(=O)[C@]12O[C@@H]2c1cccc(O)c1,Potency,[1],inactive
same,Potency,[2],inactive
CCCCN(CCCC)C(=O)CN1C[C@H](c2ccc3c(c2)OCO3)[C@@H](C(=O)O)[C@@H]1c1ccc(OC)cc1,Potency,[1],inactive
same,Potency,[2],inactive
CCC[C@@H]1C[C@@H](C(=O)N[C@H](C(C)Cl)[C@H]2O[C@H](SC)[C@H](O)[C@@H](O)[C@H]2O)N(C)C1 (stereo not given in full),Potency,[1],inactive
same,Potency,[2],inactive
CO[C@@H]1CC[C@H](OC[C@]2(COC(=O)c3ccc(C)[nH]3)[C@H](OC(C)=O)CC[C@@]3(C)[C@@H]4CC=C(C)[C@@H](C5=C(O)C(=O)OC5O)[C@]4(C)CC[C@@H]32)O[C@H]1C (stereo not given in full),Potency,[1],inactive
same,Potency,[2],inactive
O=C(CCO[C@@H]1O[C@H](CO)[C@@H](O)[C@H](O)[C@H]1O)c1ccc(O)cc1,Potency,[1],inactive
same,Potency,[2],inactive
NCc1c[nH]c(=S)n1C1CCc2c(F)cc(F)cc2C1 (stereo not given),Potency,[1],inactive
same,Potency,[2],inactive
CC1CCC2C(C)(C)CC(C)(CO)C2(O)C1C(=O)O (stereo not given),Potency,[1],inactive
same,Potency,[2],inactive
COc1cc(C/C(=C/NC(C)=O)N(CC(=O)Cc2ccccc2)C(C)=O)cc2c1OCO2,Potency,[1],inactive
same,Potency,[2],inactive
CC(C)C1=CC2=CCC3[C@](C)(CCC[C@@]3(C)C(=O)O)C2CC1=O (stereo not given in full),Potency,[1],inactive
same,Potency,[2],inactive
C=C(C(=O)O)[C@@H]1CC=C2CCC[C@H](C)[C@@]2(C)C1,Potency,[1],inactive
same,Potency,[2],inactive
